In PubChem BioAssay AID463173 (ICCB-Longwood Screening Facility, Harvard Medical School, 2010):
About 4,300 (8.3%) of roughly 52,000 compounds were called active. Shown is part of a subset that was picked to be rich in actives. Values without a mark were called inactive. No stated cut-off is given here; in the data, active means survival mostly below about 52% (no sharp cut-off); inactive means mostly above about 56%.

The compounds below were run on DeltatarO mutant (assay: growth inhibition of S. aureus wild type versus tarO mutant, primary screen, teichoic acid synthesis inhibitors, RN4220, OD600 (AID 463173)). Conditions: OD600, 18 h, hits give low values, screened at 18.75 µg/mL (by protocol).

SMILES	survival
CCOC(=O)c1cnc2c(C)c(Cl)ccc2c1Nc1ccc(N2CCOCC2)cc1	43%
COc1ccccc1NC(=O)CSc1nc2ccccc2c(=O)n1CCC(=O)NC1CCCCC1	89%
Cc1cccn2c(=O)c3cc(C#N)c(=O)n(-c4nnc(SCc5ccccc5F)s4)c3nc12	70%
Cc1ccc2onc(CC(=O)N3CCN(c4ccc(F)cc4)CC3)c2c1	41% (active)
O=C(Nc1cccc(Cl)c1)c1cc(-c2ccc3c(c2)OCCO3)on1	103%
COc1ccc(-n2ccnc(NCc3cccs3)c2=O)cc1	20% (active)
CCOC(=O)C(C)Nc1ncnc2onc(C)c12 (stereo not drawn)	53%
Cc1ccc(-n2ncc(C(=O)N3CCN(c4ncccn4)CC3)c2C2CCN(C(=O)OC(C)(C)C)CC2)cc1	80%
CCOC(=O)c1c(NC(=O)c2cc(-c3ccccc3OC)on2)sc(C)c1C	61%
Cc1cc(C)cc(OCC(=O)Nc2nc3c(s2)CC(C(C)(C)C)CC3)c1 (stereo not drawn)	107%
COc1cc(-c2cc3n(C)c(C)c(CCC(=O)NC4CCC(C)CC4)c(=O)n3n2)cc(OC)c1OC (stereo not drawn)	101%
CCOc1ccc(NC(=O)c2ccc(F)c(S(=O)(=O)N(Cc3ccc(C(=O)OC)cc3)Cc3ccc(OC)c(OC)c3)c2)cc1	47% (active)
O=C(CCCN1C(=O)C(c2ccccc2)Oc2cccnc21)Nc1ccccc1C(F)(F)F (stereo not drawn)	100%
CCOC(=O)CNS(=O)(=O)c1cc(-c2nnc(Nc3cccc(O)c3)c3ccccc23)ccc1C	39% (active)
O=C(Nc1nnc(S(=O)(=O)N2CCc3ccccc32)s1)c1ccccc1	12% (active)
CCN1CCN(C(c2cccc(OC)c2)c2c(O)cc(C)n(Cc3ccco3)c2=O)CC1 (stereo not drawn)	120%
CCCNC(=O)Cn1nc(-c2ccc(C)cc2)c2cnc3ccc(CC)cc3c21	37% (active)
CCn1cc2nc(SCc3c(F)cccc3Cl)n(CCc3ccccc3)c(=O)c2n1	52% (active)
Cc1nn(-c2ccc(N3CCCC3)nn2)c(C)c1CCC(=O)Nc1ccccc1	83%
CCOc1ccc(OCC)c(NS(=O)(=O)c2ccc3c(c2)CCCN3C(C)=O)c1	73%

SMILES	survival
c1ccc(C2SCCN2c2ccccc2)cc1 (stereo not drawn)	97%
CC(=O)N1CCc2c(sc3c2c(=O)n(-c2ccccc2)c(=O)n3CC(=O)Nc2ccccc2C)C1	71%
COc1ccccc1NC(=O)C1=C(C)NC(=S)NC1C (stereo not drawn)	86%
CCOc1ccc(-c2c(C)nn3c(C)c(C(=O)NCc4cccc(OC)c4)cnc23)cc1OCC	77%
COCCCn1c(SCC(=O)N2CC(=O)Nc3ccccc32)nnc1-c1ccoc1C	79%
COc1ccc2c(c1)CCc1c(C(=O)Nc3ccccc3C(F)(F)F)noc1-2	143%
Cc1ccc(N2C(=O)CSC23C(=O)N(CC(=O)NC2CCCCC2)c2ccccc23)cc1 (stereo not drawn)	79%
COc1ccccc1NC(=O)c1cc2c([nH]c1=O)CC(C)(C)CC2=O	90%
CCN1C(=O)C(O)(c2c[nH]c3ccccc23)c2cc(Br)ccc21 (stereo not drawn)	55% (active)
CCC1CCCCN1C(=O)CSc1nc2c([nH]c3ccccc32)c(=O)n1-c1cccc(OC)c1 (stereo not drawn)	66%
CCOC(=O)Cn1c(=O)oc2cc(S(=O)(=O)N3CCN(c4ccc(F)cc4)CC3)ccc21	117%
COC(=O)c1ccc(C=Nc2ccc(O)c(-c3nc4ccccc4o3)c2)cc1	93%
Cc1cccc(Cn2c(COc3ccc(Cl)cc3)nc3ccccc32)c1	59%
O=C(Cc1ccccc1)Nc1c(C(=O)N2CCN(c3ccc(F)cc3)CC2)oc2ccccc12	49%
Cc1ccc(OCC(=O)Nc2c(Cl)ccc3nsnc23)cc1C	71%
COc1ccc(C(=O)NCC(c2ccc(N(C)C)cc2)N2CCc3ccccc32)cc1 (stereo not drawn)	118%
CCOc1ccc(CCNC(=O)c2cnc3sc(N(CC)CC)nn3c2=O)cc1OCC	122%
COc1ccc(CCNC(=O)C(=O)NCC(c2ccco2)S(=O)(=O)c2ccccc2)cc1OC (stereo not drawn)	54%
Cc1cccc(NC(=O)CCNS(=O)(=O)c2ccc3c(c2)CCCC(=O)N3)c1C	96%
Cc1ccccc1CN1C(=O)c2ccccc2Sc2ccc(C(=O)NC3CCCCC3)cc21	71%

SMILES	survival
CCc1cccc(NC(c2ccccc2)c2nnc(-c3ccccc3F)o2)c1 (stereo not drawn)	11% (active)
COc1ccc(-n2nnc(-c3nsc(NC(=O)c4cccc(C)c4)n3)c2C)cc1OC	88%
COc1cccc(NC(=O)Cn2nnc(C(=O)NCCc3ccccc3)c2N)c1	144%
Cc1c(-c2nsc(NC(=O)c3cccc(Cl)c3)n2)nnn1-c1ccccc1C(F)(F)F	-4% (active)
CCCN(CCC)CCCNC(=O)C1CCN(c2nc3ccc(CC)cc3s2)CC1	54%
Cc1ccccc1NC(=O)NCCc1c[nH]c2ccccc12	47%
Cc1cccc(C(=O)n2nc(-c3ccco3)nc2NCc2ccccc2)c1	63%
COc1ccccc1OCCCn1c(C2CC(=O)N(c3ccccc3Cl)C2)nc2ccccc21 (stereo not drawn)	75%
Cc1ccc(-c2csc(=Nc3ccccc3)n2Cc2ccc3c(c2)OCO3)cc1	73%
CCN1CCN(Cc2c(O)ccc3oc(C)c(C(=O)Nc4ccc(C)cc4C)c23)CC1	92%
Cc1ccc2nc(-c3ccco3)c(Nc3ccc4c(c3)OCCO4)n2c1	67%
Cc1cc(C)c(C#N)c(S(C)(=O)=O)n1	106%
COc1ccc(C(=O)Nc2cc3cc(Cl)ccc3oc2=O)cc1OC	73%
COc1ccc(/C=C/c2nc(C#N)c(N3CCCCCC3)o2)cc1OC	45% (active)
Cc1nc(N2CCOCC2)c2c(C(=O)NCCc3ccccc3)c(C)oc2n1	0% (active)
COc1ccccc1NC(=O)CSc1oc(-c2ccccc2)nc1S(=O)(=O)c1ccc(C)cc1	158%
COc1cc(/C=C(\C#N)C(=O)NCC2CCCO2)ccc1O (stereo not drawn)	83%
CC(Cc1ccccc1)N=C1NS(=O)(=O)c2ccccc21 (stereo not drawn)	81%
